What was measured:
Type in all cases: functional
[1] = target: Solute carrier family 2, facilitated glucose transporter member 1 (Homo sapiens) (UniProt P11166); experiment: ST_JUDE_LEISH: Cytotoxicity at 2uM final concentration against transgenic Leishmania Mexicana promastigotes LmGLUT1 that are glucose transport deficient and complemented with the human glucose transporter GLUT1. Activity is measured by DNA content using SYBR green in vitro
[2] = target: Hexose transporter 1 (Plasmodium falciparum) (UniProt O97467); experiment: ST_JUDE_LEISH: Cytotoxicity at 2uM final concentration against transgenic Leishmania Mexicana promastigotes LmPfHT that are glucose transport deficient and complemented with the Plasmodium falciparum hexose transporter. Activity is measured by DNA content using SYBR green in vitro
[3] = target: Glucose transporter (Leishmania mexicana) (UniProt O61059); experiment: ST_JUDE_LEISH: Cytotoxicity at 2uM final concentration against transgenic Leishmania Mexicana promastigotes LmGT2 that are glucose transport deficient and complemented with the L. Mexicana glucose transporter 2. Activity is measured by DNA content using SYBR green in vitro

Sequence of Solute carrier family 2, facilitated glucose transporter member 1 (Homo sapiens) (P11166 whole entry): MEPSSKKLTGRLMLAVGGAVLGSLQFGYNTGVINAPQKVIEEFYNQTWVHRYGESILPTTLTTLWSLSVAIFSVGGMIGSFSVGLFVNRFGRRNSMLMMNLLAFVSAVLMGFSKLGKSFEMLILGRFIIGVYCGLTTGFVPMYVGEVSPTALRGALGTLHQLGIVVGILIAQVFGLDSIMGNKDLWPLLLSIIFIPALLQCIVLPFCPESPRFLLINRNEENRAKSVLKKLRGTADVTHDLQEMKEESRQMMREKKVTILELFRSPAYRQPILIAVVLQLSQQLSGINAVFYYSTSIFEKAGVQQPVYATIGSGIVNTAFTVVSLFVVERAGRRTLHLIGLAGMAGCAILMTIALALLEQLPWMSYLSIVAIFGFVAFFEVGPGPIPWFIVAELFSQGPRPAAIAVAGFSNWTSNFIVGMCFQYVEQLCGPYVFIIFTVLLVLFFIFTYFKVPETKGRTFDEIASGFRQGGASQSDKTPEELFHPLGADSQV

Row | SMILES | inhibition [1] [%] | inhibition [2] [%] | inhibition [3] [%]
1 | COc1ccccc1CN1CCC(NC(=O)c2ccc(-c3cccc(Cl)c3)s2)CC1 | 8.99 | 8.66 | 2.23
2 | NC(=O)c1cc2nc(Nc3ccc(F)cc3)nc(NC3CCC3)c2[nH]1 | 1.42 | 1.11 | -0.6
3 | CCOc1ccc2nc(N(CCCn3ccnc3)C(=O)C=Cc3cccs3)sc2c1 | 3.54 | 2.73 | -8.76
4 | Cc1nc(-c2ccccc2)nc(N2CCN(C(=O)c3ccco3)CC2)c1Cc1ccccc1F | 7.73 | 9.03 | 7.76
5 | CCCC(=O)NC(c1ccc(C(C)C)cc1)c1ccc2cccnc2c1O (centres undefined) | 2.04 | 3.11 | 0.65
6 | CC(=O)NCCNc1cc(N2CCc3ncnc(Nc4ccc(OCc5c(F)cccc5F)c(Cl)c4)c3C2)ncn1 | 0.69 | 1.6 | 1.84
7 | CN1CCc2cc(NS(=O)(=O)c3ccc(-c4ccc(Cl)s4)cc3)c(N3CCCCC3)cc2CC1 | -0.61 | 0.7 | -2.07
8 | CCCCCCC(C)c1cc(O)c2c(c1)OC(C)(C)C=C2c1ccncc1 (centres undefined) | 1.01 | -0.62 | 0.58
9 | Cc1cccc2nc(-c3cccc(-c4cccc(NC(=O)c5ccc(=O)[nH]n5)c4)c3)[nH]c12 | 5.27 | 1.34 | 2.2
10 | CN1CCN(c2ccc(-c3cccc(NC(=O)c4ccc5ccccc5c4)c3)nn2)CC1 | 14 | 10.9 | 7.19
11 | Cc1cccc2nc(-c3ccc(-c4cccc(NC(=O)Nc5ccsc5)c4)cc3)[nH]c12 | 1.48 | 0.08 | -1.47
12 | CC(C)CN1CCN(CCNc2c3ccccc3nc3ccccc23)CC1 | 83 | 83.1 | 81.3
13 | Cc1cc(-c2ccc(NC(=O)N3CCc4cc(Br)c(N5CCN(C)CC5)cc43)cc2)cc(C)n1 | 9.14 | 8.41 | 10.1
14 | Cc1cc(NC(=O)c2cccs2)ccc1OC1CCN(Cc2ccc(F)cc2)CC1 | 1.65 | 2.76 | 5.08
15 | N#Cc1ccc2c(c1)CCN(CCC1CCC(NC(=O)c3cc4cccc([N+](=O)[O-])c4[nH]3)CC1)C2 (centres undefined) | 10.1 | 10.8 | 9.97
16 | COc1ccc(C(c2ccc(N(C)C)cc2)c2ccc(N(C)C)cc2)cc1 | 95.3 | 94.5 | 84.9
17 | O=C(NCc1cccc(C(F)(F)F)c1)C(c1cc2ccccc2o1)N1CCN(C(c2ccccc2)c2ccccc2)CC1 (centres undefined) | 1.37 | 2.33 | 0.71
18 | CCCCCOc1ccc(C(O)C(CCC(CN2CCCCCC2)C(O)c2ccc(OCCCCC)cc2)CN2CCCCCC2)cc1 (centres undefined) | 3.22 | 2.73 | 1.43
19 | CC(C)[C@H](NC(=O)c1ccc(O)c(-c2cccc(C(F)(F)F)c2)c1)C(=O)NCCN1CCCCC1 | -0.28 | -0.52 | 0.62
20 | N#Cc1ccc(-c2ccc(C(=O)NCCCCN3CCC(n4cnc5ccccc54)CC3)cc2)cc1 | 3.46 | 3.72 | 5.28
21 | O=C(CCC1CCCCC1)NCCNc1cccc2ccccc12 | -0.06 | -0.34 | -3.97
22 | Cn1ccnc1S(=O)(=O)CCNCc1ccc(-c2ccc3ncnc(Nc4ccc(OCc5cccc(F)c5)c(Cl)c4)c3c2)o1 | 3.08 | 6.11 | 0.71

Row | SMILES | inhibition [1] [%] | inhibition [2] [%] | inhibition [3] [%]
23 | c1ccc(-c2nc(NCCCn3ccnc3)cc(-c3ccncc3)n2)cc1 | 3.22 | 4.55 | 1.25
24 | Cc1cc2ncc(C(N)=O)c(Nc3ccc(N4CCOCC4)cc3)c2cc1S(C)(=O)=O | 1.97 | 3.83 | 5.19
25 | CCNc1cc(C(=O)N[C@@H](Cc2ccccc2)[C@H](O)CNC2(CC)CCCCC2)cc(N2CCCCS2(=O)=O)c1 | -0.15 | 0.61 | -2.89
26 | CN1CCCc2ccc(NC(=O)c3ccc(-c4cc(C(F)(F)F)nn4C)s3)cc2C1 | 2.28 | 1.85 | -2.38
27 | COc1cc(OC)c2c(C)cc(NCCCn3ccnc3)nc2c1 | 2.59 | 3.68 | 0.88
28 | N#Cc1ccc2c(c1)CCN(CCC1CCC(NC(=O)c3cc4cccc(Cl)c4[nH]3)CC1)CC2 (centres undefined) | 15.5 | 11.7 | 9.05
29 | Cc1[nH]c(C)c(-c2ccc(-c3ccc(F)cc3)nc2)c(=O)c1Br | 0.98 | 1.82 | 1.04
30 | Cc1ccc2cc(NC(=O)CCCCCCCON3C(N)=NC(N)=NC34CCCCC4)ccc2n1 | -1.59 | 0.8 | 0.83
31 | COc1cccc(C(=O)N2CCN(Cc3cccc(NC(=O)c4cccs4)c3)CC2)c1 | 2.14 | 2.18 | 5.14
32 | O=C(Nc1cc(C(F)(F)F)cc(C(F)(F)F)c1)Nc1cc(C(F)(F)F)cc(C(F)(F)F)c1 | 1.91 | 4.29 | 3.86
33 | CCCc1cc(C(=O)N[C@@H](Cc2ccccc2)[C@H](O)CNC2CCOCC2)c(F)c(N2CCCCS2(=O)=O)c1 | 4.76 | 5.47 | 6.25
34 | CC(C)n1c(C2CCN(CC3CCN(C(=O)/C=C/c4ccc(Cl)c(Cl)c4)CC3)CC2)nc2ccccc21 | 0.12 | -1.72 | -0.72
35 | CCCCCCN1CCC(NCc2cccc(-n3ccnc3)c2)CC1 | 8.02 | 7.03 | 9.81
36 | Fc1cccc(COc2ccc(-n3ccc4c(NCCCn5ccnc5)ncnc43)cc2Cl)n1 | 1.74 | 2.45 | 1.59
37 | CN1CCCN(Cc2ccc(-c3ccc(NC(=O)c4cccc(C#N)c4)cc3)cc2)CC1 | 2.3 | 0.34 | 0.78
38 | COc1cc2nc(N3CCC(CNCc4ccc(-c5ccc(C(F)(F)F)cc5)cc4)CC3)nc(N)c2cc1OC | 106 | 107 | 110
39 | CCOC(=O)[C@H](Cc1cccc2ccccc12)NC(=O)[C@H](CCC(=O)OC(C)(C)C)NC(=O)c1ccc(N(C)Cc2cnc3nc(N)nc(N)c3n2)cc1 | 3.47 | 4.12 | 3.56
40 | CCCc1cc(Cc2cnc(N)nc2N)ccc1OCCCCCC(=O)OCC | 1.31 | -1.27 | -2.01
41 | Cc1cccc2nc(-c3cccc(-c4cccc(NC(=O)CNC(=O)c5ccc(O)cc5)c4)c3)[nH]c12 | 0.25 | -0.56 | -0.5
42 | Cc1nc(O)c2c(ccc3ccc(CNc4ccc(C(=O)N[C@@H](CCC(=O)O)C(=O)O)c(F)c4)cc32)n1 | -0.83 | 0.87 | -0.16
43 | O=C(/C=C/c1ccc(Cl)c(Cl)c1)NCCCCCN1CC[C@H](NC(=O)c2ccc3c(c2)OCO3)C1 | 5.7 | 5.13 | 3.74
